This is part of a sample that, as a whole, favours compounds with a hit. Of some 83,000 tested, about 20% had one in any assay.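 Single-dose data. Exposure time 48 hours. Values below 10 considered active.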 Activity calls are given as the source filed them.

The assay has as its system NCI-H226 lung. The experiment in a line: NCI-60 one-dose screen, 48 h (100 = growth as untreated, 0 = no growth, -100 = all killed). As to conditions: 10 µM unless noted. Here is the method:
Growth inhibition of the NCI-H226 human Non-Small Cell Lung tumor cell line is measured as a screen for anti-cancer activity. Cells are grown in 96 well plates and exposed to the test compound for 48 hours. Compounds are tested at a single concentration, which is 10^-5 M for most compounds. The reported endpoint is percent growth (GI% or GIPRCNT), where numbers from 0 - 100% represent growth inhibition, and numbers from -100% - 0 represent cell death. For example, a value of 40 represents 60% growth inhibition. A value of 0 means no net growth occurred over the course of the experiment. A value of -40 indicates 40% of cells at the beginning of the experiment died by the end of the experiment. A value of -100 means all cells are dead at the end of the experiment.
NCI-60 Human Tumor Cell Lines Screen was performed using the standard one-dose NCI protocol, which is described in more detail at https://dtp.cancer.gov/discovery_development/nci-60/default.htm.
Compounds with GIPRCNT values below 10 were considered active. Activity score was based on GIPRCNT using the following formula: […]
Score is 0 for GIPRCNT values of 100 or above, 50 for GIPRCNT values of 0, and 100 for GIPRCNT values of -100.
On to `CCOC(=O)c1c(C)c2c(n1C)CSc1cc(C(=O)c3ccccc3)c(=O)[nH]c1-2`, for which the growth was 98.3% [100 µM] (inactive).
As for `O=C(CSc1nnc2n1S(=O)(=O)c1ccccc1N2c1ccccc1)Nc1nc2ccc(F)cc2s1`, the figure is 93.2% (inactive).
The result for `Cn1cccc1C(=O)C1C(c2cccc([N+](=O)[O-])c2)C2C3CCCCC3CN2C12C(=O)Nc1ccc(Cl)cc12` (stereo not given) reads 41.5% (inactive); that for `O=[N+]([O-])c1ccc(N/N=C(/C(=N/Nc2ccc([N+](=O)[O-])cc2)c2ccccc2)c2ccccc2)cc1`, 97.5% (inactive); that for `O=C(c1ccc(Cl)cc1)N1CCN(c2ccnc3cc(Cl)ccc23)CC1`, 87.3% (inactive).
Consider `CC(C)=NNc1ccccn1`, for which the growth was 40.9% (inactive).
For `COC(=O)/C=C1/SC(=Nc2ccc(C)cc2)N(CCc2c[nH]c3ccc(O)cc23)C1=O`, the growth was 83.1% (inactive).
`O=C(NCc1ccccc1)Nc1ccccc1CNc1nc(Nc2ccc(OCCN3CCCC3)cc2)ncc1Cl`: the growth is 109% (inactive).
Regarding `CS(=O)(=O)C1=CN(CCO)C(=O)N2CCCN=C12`, the growth was 96.6% (inactive).
Take `CCOC(=O)Cn1c(O)c(N=Nc2ccc(S(N)(=O)=O)cc2)c2cc(Br)ccc21`: the growth was 85.9% (inactive).
`N#CC1=C(c2ccc(Cl)cc2)Nc2c(c(-c3ccc(Cl)cc3)nn2-c2ccccc2)C12C(=O)Nc1ccc(Cl)cc12` (stereo not given): the growth was 67% (inactive).
As for `N#CC1=C(N)Oc2c(sc3c(F)cccc23)C1c1ccc(F)cc1` (stereo not given), the growth is 36.5% (inactive).
Consider `O=c1oc2c(cnc3ccccc32)cc1-c1ccsc1`, for which the growth was 97.8% (inactive).
For the compound `Cc1ccc(Sc2nnc(/N=C3\C(=O)Nc4ccccc43)s2)cc1`, the growth is 106% (inactive).
Regarding `CCCCCCCCCCCCCCCC(N)c1ccccc1` (stereo not given), the growth is 87.6% (inactive).
As for `C=CCc1c(O)c(C(=O)/C=C/c2ccc(Cl)cc2)c(OC)c2ccoc12`, the growth is 28.7% (inactive).
As for `c1ccc(C2=NN[C@H](c3cn(-c4ccccc4)nc3-c3ccccc3)C2)cc1`, the figure is 25.5% (inactive).
As for `CCCNC(=O)Oc1ccc(/C(=C(/C)Cc2ccc(OC)cc2)c2ccc(OCCCN(C)C)cc2)cc1`, the figure is 94.7% (inactive).
Take `CCn1c(=S)sc2c(Nc3ccc(F)cc3)nc(-c3cccnc3)nc21`: the growth was 75.2% (inactive).
With `CC(=O)OCc1nc(C#N)c(N(C)C)o1`, the growth is 97.3% (inactive).
As for `COc1ccc2[nH]cc(-c3nc(-c4c[nH]c5ccncc45)cs3)c2c1`, the figure is 93.3% (inactive).
For the compound `O=S(=O)(NCCCNc1nccc(-c2c(-c3ccc(F)c(O)c3)nc3occn23)n1)c1ccccc1`, the growth was 115% (inactive).
The result for `CC(C)N1CCN(Cc2ccc3c(NNC(=O)c4ccccc4)nc4cc(F)ccc4n23)CC1` reads 14.5% (inactive); that for `CCOC(=O)c1c(C)nc2c(c1N)CC(=O)N2Cc1cc(F)cc(Cl)c1`, 89.1% (inactive); that for `Cc1cnc(C(=O)NNc2nc3sc4c(c3c(=O)n2C)C(C)CCC4)cn1` (stereo not given), -1.53% (active).
Turning to `Cc1ccc(-c2nc(N3CCNCC3)c3oc(-c4ccccc4)nc3n2)cc1`, the growth is 110% (inactive).
On to `COc1ccc2c(c1)[n+]([O-])c(C(=O)/C=C/C=C(\Cl)c1cc(OC)c(OC)c(OC)c1)c(C)[n+]2[O-]`, for which the growth was 103% (inactive).
For the compound `Clc1ccc(Nc2nnc(COc3ccccc3)c3ccccc23)cc1`, the growth was 1.78% (active).
Take `CC1=C(CCC(C)N(C)Cc2ccc(OCCCN3CCCC3)cc2)C(C)(C)CCC1` (stereo not given): the growth was 85.5% (inactive).
Regarding `COC(C(=O)[C@@H](O)[C@@H](C)O)[C@@H]1Cc2cc3cc(O[C@H]4C[C@@H](O[C@H]5C[C@@H](O)[C@H](O)C(C)O5)[C@H](O)C(C)O4)cc(O)c3c(O)c2C(=O)[C@H]1O[C@H]1C[C@@H](O[C@H]2C[C@@H](O[C@H]3C[C@@H](OC)[C@H](O)C(C)O3)[C@@H](O)C(C)O2)[C@H](O)C(C)O1` (stereo not given in full), the growth is 38.8% (inactive).
With `Cc1cccnc1NC(=S)Nc1ncccc1C`, the growth is 100% (inactive).
Take `CCN(CC)c1ccc(/C=C/C(=O)c2ccc(Nc3nc(Nc4ccccc4)nc(Nc4ccccc4)n3)cc2)cc1`: the growth was 63.8% (inactive).
On to `O=c1c2cc(-c3ccccc3)sc2nc2sc(-c3ccccc3)nn12`, for which the growth was 104% (inactive).
Turning to `CN(C)CCCC1(c2ccc(F)cc2)OCc2cc(-c3cncc4ccccc34)ccc21` (stereo not given), the growth was 77.2% (inactive).
The result for `CC1=C(Nc2ccc(N3CCN(C)CC3)cc2)C(=O)c2cncnc2C1=O` reads 99% (inactive).
As for `CCCCNc1ccc(C#N)c(OCCN(CC)CC)c1`, the growth is 88% (inactive).
For `N#C/C(=C\c1ccc(Br)cc1)n1nnc2ccc(F)cc21`, the growth is 2.99% (active).
Consider `CCn1c(SCC(=O)c2ccc(Br)cc2)nnc1-c1ccncc1`, for which the growth is 99% (inactive).
For the compound `S=C(Nc1ccc(-c2nc(N3CCOCC3)c3cccn3n2)cc1)Nc1cccnc1`, the growth was 38.2% (inactive).
Regarding `O=C1NCCC12CCN(c1c(Cl)cncc1-c1ccc(O)cc1)CC2`, the growth was 83.9% (inactive).

(Values after PubChem BioAssay (NCI).)
